# Data: PubChem BioAssay
# Unmarked numbers belong to inactive results. No rule for the calls is given here.
# Target: Pantothenate synthetase (Mycobacterium tuberculosis (strain ATCC 25618 / H37Rv)) (UniProt P9WIL5)
# Assay: Recombinant Mtb pantothenate synthetase (PanC) inhibitors, coupled enzyme, confirmatory (AID 375);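 also: 0% = full reaction with vehicle and 100% = no enzyme background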
# Conditions: coupled enzyme assay; at 10 µM, hits give high values
# Chain of Pantothenate synthetase (Mycobacterium tuberculosis (strain ATCC 25618 / H37Rv)) (P9WIL5 whole entry, looked up): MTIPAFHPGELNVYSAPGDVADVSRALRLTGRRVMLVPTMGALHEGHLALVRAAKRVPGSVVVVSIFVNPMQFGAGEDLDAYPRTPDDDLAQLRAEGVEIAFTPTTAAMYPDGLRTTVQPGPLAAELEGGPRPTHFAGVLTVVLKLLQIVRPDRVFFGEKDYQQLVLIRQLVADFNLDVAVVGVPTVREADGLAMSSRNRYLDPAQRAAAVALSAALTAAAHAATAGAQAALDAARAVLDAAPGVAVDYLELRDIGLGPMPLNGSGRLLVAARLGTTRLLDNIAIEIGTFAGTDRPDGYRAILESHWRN
row,SMILES,inhibition
1,Cc1cc2ccccc2c(=O)n1CC(=O)N(C)c1ccc(F)cc1,0%
2,N#Cc1c(N)oc(-c2cccs2)c1-c1cccs1,1%
3,CCCN1CCN(C(=O)Cn2c(=O)oc3cc(S(=O)(=O)NCc4ccccc4)ccc32)CC1,3%
4,Cc1cccc(-c2nnn(CC/C(N)=N/O)n2)c1,3%
5,CC12CCC(C(=O)N3CCN(C(=O)C45CCC(C)(C(=O)O4)C5(C)C)CC3)(OC1=O)C2(C)C,0%
6,COC(=O)c1ccccc1NC(=O)C1CC(=O)N(c2ccc(F)cc2)C1 (stereo not given),20%
7,O=C(c1noc2c1CCc1ccccc1-2)N1CCOCC1,0%
8,CC(C)N(C(=O)CSc1nnc(-c2cc3ccccc3cc2O)n1Cc1ccco1)C(C)C,1%
9,COc1ccc(OC)c2[nH]c(=O)c(CCNC(=O)C(C)C)cc12,0%
10,Cc1ccc(-c2nnn(CC(=O)N(Cc3cccs3)C(C(=O)NC(C)(C)C)c3ccc(C)o3)n2)o1 (stereo not given),0%
11,CCC(=NC(C)c1ccccc1)c1c(O)n(C)c(=O)n(C)c1=O (stereo not given),0%
12,Cc1ccc(S(=O)(=O)N2CCN(S(=O)(=O)N(C)C)CC2)cc1,0%
13,COC(=O)C1=C(C)NC(=O)C1(NC(=O)c1cccnc1)C(F)(F)F (stereo not given),0%
14,COC(=O)C(C)Sc1nc2c(c(=O)n(C)c(=O)n2C)n1Cc1cccc(C)c1 (stereo not given),2%
15,CC(CCc1ccccc1)NCC(O)c1ccc(O)c(C(N)=O)c1 (stereo not given),2%
16,O=C(NCCO)c1cccc2c1C(=O)c1ccccc1-2,11%
17,C=CCNC(=O)CSc1nc2sc(C)c(C)c2c(=O)[nH]1,0%
18,Cc1ccc(S(=O)(=O)NCC(=O)N(CC(=O)NC2CCCCC2)Cc2ccco2)cc1,11%
19,Cc1nc(NCCNC(=O)c2ccco2)c2c(C)c(C)sc2n1,2%
20,CCN1C(=O)c2cccc3c(NC(=O)c4ccc5c(c4)OCCO5)ccc1c23,0%

row,SMILES,inhibition
1,CCOC(=O)c1oc2ccccc2c1NC(=O)COC,0%
2,CCn1c(SCC(=O)Nc2ccccc2F)nc2c(c1=O)SC(C)C2 (stereo not given),0%
3,Cc1ccccc1-c1nc(CS(=O)(=O)CC(=O)NCc2ccc3c(c2)OCO3)c(C)o1,6%
4,Cc1c(C(=O)N2CCOCC2)oc2ccc(S(=O)(=O)N3CCCC3)cc12,0%
5,COc1ccc2[nH]c(=O)c(CN(CCO)S(=O)(=O)c3ccc4c(c3)OCCO4)cc2c1,0%
6,CCn1c(SCC(=O)c2ccc(F)cc2)nnc1-c1ccoc1C,4%
7,COc1ccc2nc(S(=O)Cc3ncc(C)c(OC)c3C)[nH]c2c1 (stereo not given),4%
8,O=C(Nc1ccc(Cl)cc1C(=O)O)c1ccc2c(c1)C(=O)N(Cc1ccco1)C2=O,0%
9,Cc1[nH]nc2c1C(c1ccc(F)cc1)C1=C(CC(C)(C)CC1=O)N2 (stereo not given),11%
10,CCOc1ccc(-n2cc(C(=O)N3CCN(C)CC3)c3cc(OC)c(OC)cc3c2=O)cc1,0%
11,Cc1ccc(F)cc1NC(=O)c1cccc2nccnc12,1%
12,O=C(Cn1nnc(-c2cc(Cl)ccc2-n2cnnn2)n1)N1CCCc2ccccc21,0%
13,O=C1C=C(NCc2ccco2)C2(CCCCC2)O1,0%
14,O=C(C1CCC1)N1CCc2cc(S(=O)(=O)Nc3ccc4c(c3)OCO4)ccc21,16%
15,CCOCCCNC(=O)C(NC(=O)c1ccccn1)c1ccc(C)cc1 (stereo not given),0%
16,CC(C)NC(=O)NC(=O)COc1cccc2c1OC(C)(C)C2,0%
17,Cc1ccc(/C=c2\sc3nc(-c4ccccc4Br)nn3c2=O)o1,0%
18,COCCCNC(=O)C(Cc1ccccc1)NS(=O)(=O)c1ccc2c(c1)c(=O)n(C)c(=O)n2C (stereo not given),0%
19,COc1ccc(Cn2nnnc2C(c2ccncc2)N2CCOCC2)cc1 (stereo not given),0%
20,COc1ccccc1-c1nc(SCc2ccccn2)n[nH]1,0%
